The source of these data is PubChem BioAssay AID2588 (National Center for Advancing Translational Sciences (NCATS), 2010).

Values joined by “and” are separate entries in the source; they are usually repeats but may differ in a detail not shown here. Equal entries are not always repeated. Records with an inconclusive call do not appear. Active and inactive are the calls of the source. Calls come from the whole dose curve; as a rule, active = well fitted inhibition curve with a large enough effect; inconclusive = small, poorly fitted or top-dose-only effect, or effect the other way; inactive = flat fitted curve, though single readings scatter.

The target in this assay is Lysosomal acid glucosylceramidase (Homo sapiens) (UniProt P04062). Kind of assay: qHTS Assay for Inhibitors and Activators of N370S glucocerebrosidase as a Potential Chaperone Treatment of Gaucher Disease: Activity in Non-Mutant Spleen Homogenate Using a Red Fluorescent Substrate. Conditions: red fluorogenic substrate GCase activity; series mostly up to 50.2 µM. An excerpt: NIH Chemical Genomics Center [NCGC]
Chain of Lysosomal acid glucosylceramidase (Homo sapiens) (P04062 whole entry, looked up): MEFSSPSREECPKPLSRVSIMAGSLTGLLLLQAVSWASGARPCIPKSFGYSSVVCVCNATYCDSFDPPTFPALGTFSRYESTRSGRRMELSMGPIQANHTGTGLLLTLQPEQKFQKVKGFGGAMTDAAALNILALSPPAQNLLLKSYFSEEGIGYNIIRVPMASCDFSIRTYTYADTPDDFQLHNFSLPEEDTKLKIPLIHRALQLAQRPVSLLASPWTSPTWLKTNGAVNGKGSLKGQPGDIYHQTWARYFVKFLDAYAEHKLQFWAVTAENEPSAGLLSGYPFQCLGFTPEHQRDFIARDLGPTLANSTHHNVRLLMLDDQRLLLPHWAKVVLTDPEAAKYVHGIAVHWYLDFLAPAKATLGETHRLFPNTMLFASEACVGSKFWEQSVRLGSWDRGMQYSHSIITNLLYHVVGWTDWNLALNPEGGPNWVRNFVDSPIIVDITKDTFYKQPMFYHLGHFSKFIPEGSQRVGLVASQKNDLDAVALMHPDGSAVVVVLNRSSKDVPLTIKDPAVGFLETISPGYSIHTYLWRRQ
NIH Molecular Libraries Probe Production Centers Network [MLPCN]
Assay Submitter (PI): Wei Zheng
Glucocerebrosidase (GC) catalyzes the hydrolysis of beta-glucocerebroside to glucose and ceramide in lysosomes. Mutations in the glucocerebrosidase gene result in Gaucher disease, an autosomal recessive lysosomal storage disorder. Many of the mutations encountered in patients with Gaucher disease are missense alterations that may cause misfolding, decreased stability and/or mistrafficking of this lysosomal protein. […] These inhibitors include iminosugar analogs and three non-iminosugar inhibitors identified from a previous HTS of 62,000 compounds with the wild type recombinant enzyme. However, the enhancement of enzyme activity by the chaperone action of an enzyme inhibitor must be balanced against the direct inhibition of the enzyme. An enzyme activator could also function as a chaperone by binding to the enzyme and helping to correct its misfolding and mistrafficking. While activators for GC have not yet been identified, they may have better therapeutic potential than inhibitors. Therefore the discovery and development of chemical activators may provide a new strategy for the chaperone therapy.
We have optimized a new assay using N370S mutant GC derived from the spleen of a Gaucher patient. […] In addition, the MLPCN compound library has expanded, which increases the chance of finding new and better probes.
This confirmation assay tests for compound activity in spleen homogenate containing wildtype enzyme using an alternate resorufin-based substrate.
NCGC Assay Protocol Summary:
This is a fluorogenic enzyme assay with resorufin-beta-D-glucopyranoside as the substrate and wildtype glucocerebrosidase from human spleen homogenate as the enzyme preparation. Upon the hydrolysis of this fluorogenic substrate, the resulting product, […] which can be detected by a standard fluorescence plate reader. Data were normalized to the controls for basal activity (without enzyme) and 100% activity (with enzyme). The AC50 values were determined from concentration-response data modeled with the standard Hill equation.
Assay buffer: 50 mM citric acid (titrated with potassium phosphate to pH 5.0), 100 mM potassium chloride, 10 mM sodium chloride, 1 mM magnesium chloride, 0.01% Tween-20.
1536-well assay protocol:
(1) Add 2 ul/well of spleen homogenate (27 ug final)
(2) Add 23 nL compounds in DMSO solution. The final titration was 0.5 nM to 58 uM.
(3) Add 2 ul of substrate (1 mM final)
(4) Incubate at 37C for 40 min.
(5) Add 2 ul stop solution (1M NaOH and 1M Glycine mixture, pH 10)
(6) Detect the assay plate in a ViewLux plate reader (PerkinElmer) with Ex=365 nm and Em=440nm.
Keywords: Glucocerebrosidase, beta-glucosidase, Gaucher Disease, pharmacological chaperone, chaperone therapy, high throughput screening, glucocerebrosidase inhibitor, MLSMR, MLSCN, NIH Roadmap, qHTS and NCGC
For orientation: Quantitative high-throughput screening tests each substance at several concentrations.
With `O=S(=O)(c1ccccc1F)N1CCN(c2nc(-c3cccs3)nc3ccccc23)CC1`, the Potency is 0.501 µM (active).

With `CCOc1ccccc1NC(=O)CN(c1ccc(C)cc1)S(=O)(=O)c1c(C)noc1C`, the Potency entry was “inactive”.

Turning to `COc1ccc(-c2nc(N3CCN(S(=O)(=O)c4ccc(F)cc4)CC3)c3ccccc3n2)cc1`, the Potency entry is “inactive”.

Take `CCCC1CCC(C(=O)Nc2ccc3nc(N4CCOCC4)cc(C)c3c2)CC1` (stereo not given): the Potency was 0.447 µM (active).

For the compound `Cc1cc(Nc2cccc(Cl)c2)nc2ccc(NC(=O)C3CCC(C)CC3)cc12` (stereo not given), the Potency entry was “inactive”.

Consider `COc1cccc(NC(=O)CSc2nc3ccccc3c(=O)n2Cc2cccs2)c1`, for which the Potency entry was “inactive”.

On to `CN(c1ccc(C(=O)Nc2nccs2)cc1)S(=O)(=O)c1ccccc1`, for which the Potency was 35.5 µM (active).

`O=S(=O)(c1ccccc1Cl)N1CCN(c2nc(-c3cccs3)nc3ccccc23)CC1`: the Potency was 0.794 µM (active).

With `O=S(=O)(c1cccc(C(F)(F)F)c1)N1CCN(c2nc(-c3ccccc3)nc3ccccc23)CC1`, the Potency is 8.91 µM (active).

Consider `Cc1ccc(S(=O)(=O)N2CCN(c3nc(-c4cccs4)nc4ccccc34)CC2)cc1`, for which the Potency is 0.316 µM (active).

For the compound `O=S(=O)(c1ccc2ccccc2c1)N1CCN(c2nc(-c3cccs3)nc3ccccc23)CC1`, the Potency is 0.251 µM (active).

Consider `COc1ccccc1OCC(=O)Nc1oc(-c2ccccc2)c(-c2ccccc2)c1C#N`, for which the Potency entry is “inactive”.

With `Cc1cc(N2CCC(C)CC2)nc2ccc(NC(=O)C3CCC(C)CC3)cc12` (stereo not given), the Potency was 5.01 µM (active).

With `Cc1cccc(Nc2nc(NCCO)nc(N3CCCC3)n2)c1`, the Potency result was “inactive”.

Take `S=C(NCCCc1cnc[nH]1)NCCCN(Cc1ccc(Cl)c(Cl)c1)c1ccc(Br)cn1`: the Potency is 1 µM (active).

Take `Cc1ccc(Cl)cc1NC(=O)c1ccccc1OCC(=O)Nc1ccc(Cl)cc1`: the Potency entry is “inactive”.

On to `O=S(=O)(c1ccc(F)cc1)N1CCN(c2nc(-c3ccc(F)cc3)nc3cc(Cl)ccc23)CC1`, for which the Potency entry is “inactive”.

On to `Cc1ccc(NC(=O)COc2ccccc2C(=O)Nc2ccccc2)cc1Cl`, for which the Potency result was “inactive”.

`COc1ccc(S(=O)(=O)N2CCN(c3nc(-c4cccs4)nc4ccccc34)CC2)cc1`: the Potency is 0.355 µM (active).

In the case of `CCOC(=O)c1ccc(S(=O)(=O)N2CCN(c3nc(-c4cccs4)nc4ccccc34)CC2)cc1`, the Potency is 0.794 µM (active).

Consider `Cc1ccc(C)c(N2CCN(C(=O)CCC(=O)Nc3ccc4nc(N5CCOCC5)cc(C)c4c3)CC2)c1`, for which the Potency is 14.1 µM (active).

Take `COc1cc(OC)cc(C(=O)N[C@H](C(=O)OCC(=O)Nc2cccc(F)c2)C(C)C)c1`: the Potency result is “inactive”.

Turning to `O=C(Nc1ccccc1)c1ccc(NS(=O)(=O)c2ccccc2)cc1`, the Potency entry was “inactive”.

On to `O=S(=O)(c1cccc(Br)c1)N1CCN(c2nc(-c3cccs3)nc3ccccc23)CC1`, for which the Potency is 1.41 µM (active).

For the compound `O=C(COc1ccccc1C(=O)c1cnn(-c2ccccc2)c1)Nc1ccccc1`, the Potency result is “inactive”.

Consider `O=[N+]([O-])c1ccccc1S(=O)(=O)N1CCN(c2nc(-c3ccccc3)nc3ccccc23)CC1`, for which the Potency was 4.47 µM (active).

Regarding `O=S(=O)(c1ccc2c(c1)OCCO2)N1CCN(c2nc(-c3ccccc3)nc3ccccc23)CC1`, the Potency was 4.47 µM (active).

For the compound `O=C(CSc1nccc(-c2cccs2)n1)Nc1cccc(Cl)c1`, the Potency result was “inactive”.

Turning to `NS(=O)(=O)c1ccc(S(=O)(=O)N2CCN(c3nc(-c4cccs4)nc4ccccc34)CC2)cc1`, the Potency was 2.24 µM (active).

Take `O=[N+]([O-])c1ccc(S(=O)(=O)N2CCN(c3nc(-c4cccs4)nc4ccccc34)CC2)cc1`: the Potency was 1.12 µM (active).

For the compound `Cc1cc(C)n2ncc(C(=O)Nc3cccc(O)c3)c2n1`, the Potency result was “inactive”.

As for `Cc1ccccc1-c1nccc(NCc2cccs2)n1`, the Potency was 14.1 µM (active).

Consider `CC(C)(C)C(=O)OCCNc1nc(-c2ccccc2)nc2ccccc12`, for which the Potency was 2.24 µM (active).

Consider `O=C(Nc1nccs1)c1ccc(NS(=O)(=O)c2ccc(Cl)cc2)cc1`, for which the Potency result was “inactive”.

For `Cc1cc(N2CCCCC2)nc2ccc(NC(=O)C3CCC(C)CC3)cc12` (stereo not given), the Potency is 7.94 µM (active).

For the compound `CC(C)(C)c1ccc(S(=O)(=O)N2CCN(c3nc(-c4cccs4)nc4ccccc34)CC2)cc1`, the Potency was 1.12 µM (active).

Regarding `O=S(=O)(c1ccccc1Br)N1CCN(c2nc(-c3cccs3)nc3ccccc23)CC1`, the Potency was 0.562 µM (active).

As to `O=S(=O)(c1ccc(Cl)cc1)N1CCN(c2nc(-c3cccc(Br)c3)nc3ccccc23)CC1`, the Potency result was “inactive”.

`O=S(=O)(c1ccc(Cl)cc1)N1CCN(c2nc(-c3cccs3)nc3ccccc23)CC1`: the Potency is 1.58 µM (active) and 355 nM (active).

With `Cc1cc(N2CCOCC2)nc2ccc(NC(=O)CCC(=O)NC3CCCCC3)cc12`, the Potency result is “inactive”.
